Source: PubChem BioAssay AID1159580 (chemical genetic matrix, 2015)
Among all 5,500 compounds or so, about 2,000 (36%) were called active. Inconclusive results (about 18%) are left out. Cut-off read from the data, not from the text of the source: active = normalized growth mostly below about 0.91 (no sharp cut-off); inconclusive = no clear call, values can overlap the other calls; inactive = mostly above about 0.92. The list shows a part of the results.

Test: chemical genetic growth profiling, strain panel (AID 1159580);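 note: tested at 20 µM; growth read once vehicle control cultures reached saturation at 30 °C; 1 = growth at the plate median or of vehicle wells; lower values mean less growth of the strain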
Conditions: growth OD

Measured: normalized growth

CC1(C)C(C=C(Cl)Cl)C1C(=O)OC(C#N)c1cccc(Oc2ccccc2)c1 (stereo unspecified)
inactive: S. cerevisiae deletion strains, locus YAL013W, strain DEP1, hits give low values 0.996 | S. cerevisiae deletion strains, locus YBR021W, strain FUR4, hits give low values 0.962 | S. cerevisiae deletion strains, locus YBR229C, strain ROT2, hits give low values 0.986 | S. cerevisiae deletion strains, locus YCL029C, strain bik1, hits give low values 1.01 | S. cerevisiae deletion strains, locus YDL035C, strain GPR1, hits give low values 0.998 | S. cerevisiae deletion strains, locus YDL074C, strain BRE1, hits give low values 1.01 | S. cerevisiae deletion strains, locus YDL101C, strain DUN1, hits give low values 0.993 | S. cerevisiae deletion strains, locus YDL134C, strain PPH21, hits give low values 0.995 | S. cerevisiae deletion strains, locus YDL185W, strain tfp1, hits give low values 0.996 | S. cerevisiae deletion strains, locus YDL192W, strain arf1, hits give low values 1 | S. cerevisiae deletion strains, locus YDR101C, strain arx1, hits give low values 0.996 | S. cerevisiae deletion strains, locus YDR150W, strain NUM1, hits give low values 1 | S. cerevisiae deletion strains, locus YDR162C, strain NBP2, hits give low values 1.02 | S. cerevisiae deletion strains, locus YDR318W, strain mcm21, hits give low values 0.983 | S. cerevisiae deletion strains, locus YDR388W, hits give low values 1 | S. cerevisiae deletion strains, locus YDR502C, strain sam2, hits give low values 0.998 | S. cerevisiae deletion strains, locus YEL061C, strain CIN8, hits give low values 0.999 | S. cerevisiae deletion strains, locus YER110C, hits give low values 0.99 | S. cerevisiae deletion strains, locus YER155C, strain BEM2, hits give low values 0.999 | S. cerevisiae deletion strains, locus YER167W, strain BCK2, hits give low values 0.987 | S. cerevisiae deletion strains, locus YGL078C, strain dbp3, hits give low values 1 | S. cerevisiae deletion strains, locus YGL086W, strain mad1, hits give low values 0.954 | S. cerevisiae deletion strains, locus YGL248W, strain PDE1, hits give low values 0.983 | S. cerevisiae deletion strains, locus YGR078C, strain PAC10, hits give low values 1.01 | S. cerevisiae deletion strains, locus YGR135W, strain pre9, hits give low values 0.992 | S. cerevisiae deletion strains, locus YGR229C, strain SMI1, hits give low values 1 | S. cerevisiae deletion strains, locus YGR252W, strain gcn5, hits give low values 0.95 | S. cerevisiae deletion strains, locus YHR030C, strain SLT2, hits give low values 0.99 | S. cerevisiae deletion strains, locus YHR079C, strain IRE1 (second series), hits give low values 1 | S. cerevisiae deletion strains, locus YHR094C, strain hxt1, hits give low values 0.998 | S. cerevisiae deletion strains, locus YHR129C, strain ARP1, hits give low values 0.997 | S. cerevisiae deletion strains, locus YHR200W, strain rpn10, hits give low values 0.992 | S. cerevisiae deletion strains, locus YIL066C, strain RNR3, hits give low values 0.98 | S. cerevisiae deletion strains, locus YIL073C, strain SPO22, hits give low values 0.99 | S. cerevisiae deletion strains, locus YIL125W, strain kgd1, hits give low values 1.01 | S. cerevisiae deletion strains, locus YIR030C, strain dcg1, hits give low values 0.998 | S. cerevisiae deletion strains, locus YJL095W, strain BCK1, hits give low values 1.01 | S. cerevisiae deletion strains, locus YJL134W, strain LCB3, hits give low values 0.984 | S. cerevisiae deletion strains, locus YJL168C, strain set2, hits give low values 1 | S. cerevisiae deletion strains, locus YJL187C, strain SWE1 (second series), hits give low values 1 | S. cerevisiae deletion strains, locus YJR043C, strain POL32, hits give low values 0.987 | S. cerevisiae deletion strains, locus YJR075W, strain HOC1, hits give low values 0.998 | S. cerevisiae deletion strains, locus YKL009W, strain mrt4, hits give low values 0.96 | S. cerevisiae deletion strains, locus YKL068W, hits give low values 1 | S. cerevisiae deletion strains, locus YKL085W, strain MDH1 (second series), hits give low values 0.992 | S. cerevisiae deletion strains, locus YKL085W, strain MDH1, hits give low values 0.992 | S. cerevisiae deletion strains, locus YKL190W, strain CNB1, hits give low values 1 | S. cerevisiae deletion strains, locus YKR001C, strain vps1, hits give low values 0.976 | S. cerevisiae deletion strains, locus YLR039C, strain RIC1, hits give low values 0.969 | S. cerevisiae deletion strains, locus YLR058C, strain SHM2, hits give low values 0.993 | S. cerevisiae deletion strains, locus YLR102C, strain apc9, hits give low values 1 | S. cerevisiae deletion strains, locus YLR262C, strain YPT6, hits give low values 0.99 | S. cerevisiae deletion strains, locus YLR268W, strain sec22, hits give low values 1 | S. cerevisiae deletion strains, locus YLR330W, strain CHS5, hits give low values 0.995 | S. cerevisiae deletion strains, locus YLR342W, strain FKS1 (second series), hits give low values 0.951 | S. cerevisiae deletion strains, locus YLR371W, strain rom2, hits give low values 1 | S. cerevisiae deletion strains, locus YLR418C, strain cdc73, hits give low values 1.05 | S. cerevisiae deletion strains, locus YML016C, strain PPZ1, hits give low values 0.994 | S. cerevisiae deletion strains, locus YML032C, strain rad52, hits give low values 0.98 | S. cerevisiae deletion strains, locus YML124C, strain tub3, hits give low values 0.998 | S. cerevisiae deletion strains, locus YMR078C, strain ctf18, hits give low values 0.98 | S. cerevisiae deletion strains, locus YMR223W, strain ubp8, hits give low values 0.974 | S. cerevisiae deletion strains, locus YMR263W, strain SAP30, hits give low values 1.01 | S. cerevisiae deletion strains, locus YMR307W, strain GAS1, hits give low values 0.94 | S. cerevisiae deletion strains, locus YNL067W, strain RPL9B, hits give low values 1.01 | S. cerevisiae deletion strains, locus YNL128W, strain TEP1, hits give low values 1 | S. cerevisiae deletion strains, locus YNL153C, strain GIM3, hits give low values 1.01 | S. cerevisiae deletion strains, locus YNL233W, strain BNI4, hits give low values 1.01 | S. cerevisiae deletion strains, locus YNL250W, strain rad50, hits give low values 0.993 | S. cerevisiae deletion strains, locus YNL271C, strain bni1, hits give low values 0.998 | S. cerevisiae deletion strains, locus YNL298W, strain CLA4, hits give low values 0.964 | S. cerevisiae deletion strains, locus YNL307C, strain MCK1, hits give low values 0.991 | S. cerevisiae deletion strains, locus YNL322C, strain KRE1, hits give low values 0.994 | S. cerevisiae deletion strains, locus YNR052C, strain pop2, hits give low values 0.979 | S. cerevisiae deletion strains, locus YOL006C, strain TOP1, hits give low values 1.03 | S. cerevisiae deletion strains, locus YOL012C, strain htz1 1.96 | S. cerevisiae deletion strains, locus YOL147C, strain pex11, hits give low values 1.01 | S. cerevisiae deletion strains, locus YOR061W, strain CKA2, hits give low values 0.997 | S. cerevisiae deletion strains, locus YOR069W, strain VPS5, hits give low values 0.995 | S. cerevisiae deletion strains, locus YOR136W, strain idh2, hits give low values 1 | S. cerevisiae deletion strains, locus YOR144C, strain elg1, hits give low values 0.997 | S. cerevisiae deletion strains, locus YOR184W, strain ser1, hits give low values 0.983 | S. cerevisiae deletion strains, locus YOR316C, strain cot1, hits give low values 0.996 | S. cerevisiae deletion strains, locus YPL055C, strain LGE1, hits give low values 1.03 | S. cerevisiae deletion strains, locus YPL241C, strain CIN2, hits give low values 1 | S. cerevisiae deletion strains, locus YPR119W, strain clb2, hits give low values 1.01 | S. cerevisiae deletion strains, locus YPR141C, strain kar3, hits give low values 0.992 | S. cerevisiae deletion strains, locus YPR163C, strain tif3, hits give low values 1.01 | S. cerevisiae deletion strains, locus YPR167C, strain met16, hits give low values 0.99 | S. cerevisiae deletion strains, strain wtn01, hits give low values 0.991 | S. cerevisiae strains, strain wild type, hits give low values 1.01
